dFosB activator: mouse delta FosB homodimer activation | 0.99% of 340,000 active | activation, % at 25 µM | purified delta FosB, TAMRA-CDK5 oligo fluorescence polarization; percent of positive-control signal above neutral wells | AID 493131 | P13346;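 active means mean activation above about 17%, with every replicate also reaching it, limit read from the data, passing the limit was not always enough; inconclusive means only one of the two conditions met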
Target sequence (P13346 whole entry, looked up): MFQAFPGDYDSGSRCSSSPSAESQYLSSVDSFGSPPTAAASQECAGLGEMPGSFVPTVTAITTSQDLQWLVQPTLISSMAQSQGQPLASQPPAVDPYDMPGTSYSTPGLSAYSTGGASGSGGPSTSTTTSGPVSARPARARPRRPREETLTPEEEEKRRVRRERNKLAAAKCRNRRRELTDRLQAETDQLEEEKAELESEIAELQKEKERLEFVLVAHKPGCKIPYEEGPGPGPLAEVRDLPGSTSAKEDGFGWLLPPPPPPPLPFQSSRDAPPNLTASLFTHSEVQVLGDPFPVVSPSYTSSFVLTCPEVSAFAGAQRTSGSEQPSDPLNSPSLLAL
RAD54 inh: RAD54 (human) branch migration inhibition; 0.14% of 360,000 active; inhibition, % at 10.4 µM; AID 602329; RAD54 Holliday junction branch migration, FAM/BHQ fluorescence; Q92698;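 active means mean normalized replicate activity at least 40 and at least half of replicates scoring 40 or more; inconclusive means only one of the two criteria met; inactive means mean below 40 and under half of replicates reaching 40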;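 further: 0% = median of neutral control wells and 100% = median of positive control wells; inhibitors cause a drop in the FAM fluorescence signal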
RAD52 anneal inh: RAD52 (human) annealing inhibition | 0.46% of 360,000 active | P43351 | recombinant RAD52 DNA annealing, FRET fluorescence | inhibition, % at 18.7 µM;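 active means every replicate showing at least 50% inhibition; inconclusive means mean inhibition at least 50% but not in every replicate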
GSIS activator: primary screen for activators of insulin secretion dependent on glucose, INS-1E cells, GLuc reporter luminescence. activation, % at 16.6 µM. 0.61% of 370,000 active. INS-1E GLuc reporter insulin secretion, 2-3 h;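 active means lowest replicate activation of at least 40%, so every replicate reaches that level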;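 further: 0% = median of neutral control wells and 100% = median of IBMX positive control wells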
DENV2 CPE: DENV2-induced cell death inhibition; DENV2-infected cells, cytopathic effect rescue, plate reader; CPE inhibition, % at 9.99 µM; 1.7% of 350,000 active; AID 651640; in the data active means CPE inhibition above about 20%, passing the limit was not always enough; inconclusive means no clear call, values can overlap the other calls; tested in BHK-21 cells;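 further: 0% = median of neutral control wells and 100% = median of positive control wells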
MLL AF4-AF9 inh: inhibitors of human MLL-AF4/AF9 interaction; AlphaScreen, biotin-AF4 peptide binding to FLAG-AF9; P42568; 0.47% of 350,000 active; inhibition, % at 10 µM; AID 651704;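 active means every replicate reaching a set inhibition limit, whatever the replicate mean, cut at about 25% in these data; inconclusive means mean inhibition reaches that limit but some replicates miss it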;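 further: 0% = plate neutral control median and 100% = total signal loss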
The depositor's hits bear a star; ? = inconclusive; . = no result given; ! = not confirmed by another sample. This is a sample that favours compounds with a hit; in the whole collection about 3.1% have one here.

SMILES	dFosB activator	RAD54 inh	RAD52 anneal inh	GSIS activator	DENV2 CPE	MLL AF4-AF9 inh
C[C@@H]1CN([C@H](C)CO)C(=O)c2cc(NS(=O)(=O)c3ccc(F)cc3)ccc2O[C@@H](C)CCCCO[C@H]1CN(C)S(=O)(=O)c1cccs1	.	3	20	-10	?	-4
O=C(c1ccccc1)N1C[C@H]2[C@@H](c3ccccc31)[C@@H](CO)N2C(=O)CN1CCOCC1	.	2	1	7	2	-1
CC1CCN(S(=O)(=O)c2ccc(NC(=O)Cn3nnc(-c4ccccc4)n3)cc2)CC1	?	3	.	.	.	.
CCC(=O)Nc1ccc2c(c1)C(=O)N(C)[C@@H]1CC[C@H](CC(=O)NC3CCCC3)O[C@H]1CO2	.	-8	6	2	43*	-1
CC(C)c1cc(C(C)C)n2nc(N)nc2n1	-3	3	-6	89*	1	-11
O=C(Nc1ccc(F)cc1)Nc1ccc2c(c1)[C@H]1C[C@@H](CC(=O)N3CCCCC3)O[C@@H](CO)[C@H]1O2	.	-2	.	-9	3	.
CC(C)C#Cc1ccc2c(c1)O[C@H](CN(C)Cc1cncnc1)[C@@H](C)CN([C@H](C)CO)S2(=O)=O	.	-2	18	-14	-5	3
C[C@@H]1CN([C@H](C)CO)S(=O)(=O)c2ccc(-c3cccnc3)cc2O[C@H]1CN(C)C(=O)c1cccc(F)c1	.	-6	-3	7	7	6
CCNC(=O)C1(C)CCCCN1Cc1ccc(C#N)cc1 (stereo unspecified)	.	-3	-35	23	13	0
Cc1ccc(S(=O)(=O)N[C@H]2CC[C@H](CCNC(=O)C3CCOCC3)O[C@@H]2CO)cc1	.	-10	2	-3	25*	-8
Clc1ccc(-c2ccnc(Oc3ccc4ccccc4c3)n2)cc1	-2	-2	.	114*	.	.
C/C=C/c1ccc([C@@H]2[C@@H](CO)N3C(=O)CN(Cc4ccccc4)C[C@H]23)cc1	.	.	-6	-13	25*	3
O=C(Nc1nnc(SCCC2OCCO2)s1)C1CC(=O)N(c2ccccc2)C1 (stereo unspecified)	-11	-3	-21	-4	6	?
Cc1cc(=O)[nH]c(NN=Cc2c(Cl)cccc2Cl)n1	-13	4	-5	.	7	-7
COc1ccc(CNC(=O)C2CCN(c3nnc(N4CCCC4=O)s3)CC2)cc1	-5	-3	1	.	6	4
COc1ccc(-c2sc(Nc3ccccc3)n[n+]2-c2ccc(F)cc2)c(OC)c1OC	1	-2	-21	-4	136*	-9
COc1ccc(NC(=S)NC(=O)/C=C/c2ccccc2)cc1	-2	-7	-11	21	38*	2
COCCNC(=O)CN(C(=O)CCC(=O)Nc1ccccn1)c1cc(C)ccc1C	0	-2	5	-1	-7	26*
O=C(N/N=C/c1ccncc1)c1cc(-c2ccc(Br)s2)[nH]n1	1	-1	-18	43*	-2	2
COC(=O)c1ccc(CNC(=O)CSc2nc3ccccc3[nH]2)cc1	-7	-9	-25	79*	-4	-1
CCN(C[C@H]1N[C@@](CC)(C(=O)OC)[C@H]2C(=O)N(C)C(=O)[C@@H]12)S(=O)(=O)c1ccc(C(C)(C)C)cc1	-17	2	-21	.	4	-1
CCCNC(=O)N1C[C@@H]2N[C@H](C1)C2c1ccc(-c2ccccc2C)cc1 (stereo partly specified)	.	.	.	-11	27*	.
O=C(c1ccc(F)cc1)N1CC(=O)N2[C@H](C1)[C@H](c1ccc(-c3ccccc3)cc1)[C@@H]2CO	.	.	-14	-16	-5	-1
COc1ccc(C#Cc2ccc([C@@H]3[C@@H](CO)N4CCCCN(Cc5ccccc5F)C[C@@H]34)cc2)cc1	.	3	-104	95*	-33	2
c1ccc(N2CCN(c3nc(NCc4ccco4)c4ccccc4n3)CC2)cc1	45*	8	.	.	.	.
SMILES	dFosB activator	RAD54 inh	RAD52 anneal inh	GSIS activator	DENV2 CPE	MLL AF4-AF9 inh
CC(C)C#Cc1cnc2c(c1)C(=O)N([C@@H](C)CO)C[C@H](C)[C@H](CN(C)C(=O)CCN1CCCCC1)O2	.	12	17	7	10	0
O=C(C[C@H]1CC[C@@H]2[C@H](COC[C@H](O)CN2C(=O)c2ccc3c(c2)OCO3)O1)NC1Cc2ccccc2C1	.	6	10	6	24*	-1
O=C(CCCOc1ccc(Cl)cc1Cl)NCCCn1ccnc1	-4	.	-8	1	6	-4
Cc1ccc(S(=O)(=O)N(C)C[C@@H]2Oc3ccc(NC(=O)Cn4cnnn4)cc3CC(=O)N([C@H](C)CO)C[C@@H]2C)cc1	.	-8	-14	1	31*	2
COc1cccc(NC(=O)Nc2ccc3c(c2)C(=O)N(C)C[C@H](OC)[C@@H](C)CN(CC2CC2)[C@@H](C)CO3)c1	.	.	22	-2	22*	0
C[C@@H]1CCCCO[C@H](CN(C)Cc2ccc(C(=O)Nc3ccccc3N)cc2)[C@@H](C)CN([C@H](C)CO)C(=O)c2cc(NS(=O)(=O)c3ccc(F)cc3)ccc2O1	.	2	59*	15	-3	-4
COc1cc2c(cc1OC)CN(c1nc(-c3cccnc3)nc3ccccc13)CC2	34*	-6	-44	7	.	9
CC=Cc1ccc2n(c1=O)C[C@H]1[C@H](CO)[C@@H](C(=O)NCC3CC3)N(Cc3cccnc3)[C@@H]21 (mixture of isomers)	.	5	-26	3	5	-1
COc1cccc(NC(=O)Nc2ccc3c(c2)C(=O)N(C)C[C@@H](OC)[C@@H](C)CN(C)[C@@H](C)CO3)c1	.	5	88*	.	3	13
CNC[C@H]1Oc2ccc(NC(=O)CCN3CCOCC3)cc2C(=O)N([C@H](C)CO)C[C@@H]1C	.	-18	14	-2	27*	-17
Cc1noc(C)c1S(=O)(=O)N1CCCCC1c1cc(C(=O)Nc2cccc3c2CCCC3)no1 (stereo unspecified)	.	13	-19	-18	?	-1
COc1ccc(OC(=O)N(C)C[C@H]2OCc3cn(nn3)CCCC(=O)N([C@H](C)CO)C[C@@H]2C)cc1	.	-1	-13	-4	43*!	-2
CN(C)CC(=O)N1C[C@@H]2N[C@H](C1)C2c1ccc(-c2ccncc2)cc1 (stereo partly specified)	.	.	.	13	7	.
C[C@@H]1CN([C@H](C)CO)C(=O)Cc2cc(N(C)C)ccc2O[C@H]1CN(C)Cc1ccccc1	.	16	6	9	-9	2
Cc1ccc(S(=O)(=O)N(CC(=O)Nc2ccc(C)cc2C)C(=O)N2CCN(C)CC2)cc1	12	4	-17	221*	-5	-1
